These results are taken from PubChem BioAssay.

The nature of assay [1]: antimalarial activity against Dd2 strain (AID 2302;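 active = growth inhibition above 50% at the single 2 µM test dose, taken to imply half-maximal potency below 2 µM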;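 also: 0% = DMSO untreated growth and 100% = chloroquine plus artemisinin killed control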). The following applies: P. falciparum Dd2 in RBCs, LDH growth readout, 72 h; at 2 µM; active compounds read high.
The nature of assay [2]: human hepatoma cell viability loss – ATP luminescence, cytotoxicity control for P. falciparum antimalarial project, primary screen (AID 2303;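 active = inhibition above 50%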;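 also: 0% = DMSO wells and 100% = digitonin-killed cells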). The following applies: HepG2 viability, 24-48 h, at 10 µM, active compounds read high.
Assay [3] addresses L-lactate dehydrogenase (Plasmodium falciparum (isolate CDC / Honduras)) (UniProt Q27743). In words: PfLDH activity inhibition – cell lysate, 3D7 strain, counter-screen for P. falciparum growth inhibition project (AID 2304).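 Also: 0% = vehicle and 100% = reference inhibitor.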 The following applies: P. falciparum 3D7 crude extract, LDH APAD/NBT absorbance; at 2 µM; active compounds read high. (In general: The purpose of a counterscreen is to sort out artefacts and off-target activity.)

Assay [4] in a line: inhibition of 3D7 malaria parasite growth – strain 3D7 (AID 2306).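 Also: 0% = DMSO wells and 100% = chloroquine plus artemisinin control wells.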 The following applies: P. falciparum 3D7 erythrocytic growth, LDH absorbance, 72 h; at 2 µM; active compounds read high.
Assay [5] deals with Calcium-dependent protein kinase 1 (Plasmodium falciparum (isolate 3D7)) (UniProt P62344). In words: PfCDPK1 kinase inhibitors, biochemical, TCAMS library (AID 1159585; cut-off not given, nearly all actives have IC50 up to about 0.98 µM;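 also: inhibitors leave more ATP so luminescence rises with inhibition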). The following applies: recombinant PfCDPK1, Kinase-Glo ATP depletion luminescence. In general terms: Kinase-Glo reads ATP consumption through a luciferase reaction.
Sequence of Calcium-dependent protein kinase 1 (Plasmodium falciparum (isolate 3D7)) (P62344 whole entry, looked up): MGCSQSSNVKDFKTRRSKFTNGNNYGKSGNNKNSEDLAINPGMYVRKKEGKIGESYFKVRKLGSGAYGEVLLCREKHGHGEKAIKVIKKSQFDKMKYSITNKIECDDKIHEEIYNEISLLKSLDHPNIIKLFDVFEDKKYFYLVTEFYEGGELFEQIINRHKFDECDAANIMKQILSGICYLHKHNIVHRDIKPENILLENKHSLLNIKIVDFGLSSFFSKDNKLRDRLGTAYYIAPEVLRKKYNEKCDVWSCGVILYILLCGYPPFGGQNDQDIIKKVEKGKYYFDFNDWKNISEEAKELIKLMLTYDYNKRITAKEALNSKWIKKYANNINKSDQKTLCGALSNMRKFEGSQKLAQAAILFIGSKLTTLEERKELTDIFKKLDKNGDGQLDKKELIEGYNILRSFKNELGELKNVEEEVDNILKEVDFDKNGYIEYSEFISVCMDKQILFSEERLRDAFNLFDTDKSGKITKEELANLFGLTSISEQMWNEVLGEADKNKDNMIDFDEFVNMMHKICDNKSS
For assay [6], the target named is Plasmodium falciparum protein kinase 6 (PK6, PF3D7_1337100) (UniProt Q8IDW1). Nature of the assay: PfPK6 kinase inhibitors, biochemical, TCAMS library (AID 1159586). The following applies: recombinant PfPK6, Kinase-Glo ATP depletion luminescence.
Sequence of Plasmodium falciparum protein kinase 6 (PK6, PF3D7_1337100) (Q8IDW1 1-305): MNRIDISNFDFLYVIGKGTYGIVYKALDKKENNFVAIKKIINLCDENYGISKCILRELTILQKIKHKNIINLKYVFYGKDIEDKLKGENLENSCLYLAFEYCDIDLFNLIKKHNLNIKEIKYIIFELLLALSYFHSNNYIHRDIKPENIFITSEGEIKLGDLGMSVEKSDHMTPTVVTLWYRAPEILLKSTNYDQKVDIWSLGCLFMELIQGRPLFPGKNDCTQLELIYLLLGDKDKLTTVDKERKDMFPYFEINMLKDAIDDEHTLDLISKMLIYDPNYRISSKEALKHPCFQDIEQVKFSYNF
In assay [7] the target is Protein kinase 7 (PK7), Plasmodium falciparum 3D7 (PF3D7_0213400) (UniProt Q7YTF7). In words: inhibition of Plasmodium PK7 catalytic activity – biochemical, TCAMS antimalarial set, Kinase-Glo luminescence (AID 1159587). The following applies: recombinant PfPK7, Kinase-Glo ATP depletion luminescence.
Sequence of Protein kinase 7 (PK7), Plasmodium falciparum 3D7 (PF3D7_0213400) (Q7YTF7 1-343): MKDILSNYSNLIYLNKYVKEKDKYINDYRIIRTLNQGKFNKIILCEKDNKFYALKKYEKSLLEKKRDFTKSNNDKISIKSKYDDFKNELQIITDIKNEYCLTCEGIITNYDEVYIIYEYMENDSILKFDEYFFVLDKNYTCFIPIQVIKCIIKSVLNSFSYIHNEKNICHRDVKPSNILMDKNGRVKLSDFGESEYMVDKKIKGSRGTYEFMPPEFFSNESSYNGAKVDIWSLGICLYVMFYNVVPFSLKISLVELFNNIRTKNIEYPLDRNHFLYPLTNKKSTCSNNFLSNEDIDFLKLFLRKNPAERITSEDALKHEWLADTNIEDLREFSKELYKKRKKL
The target in assay [8] is Calcium-dependent protein kinase 4 (Plasmodium falciparum (isolate 3D7)) (UniProt Q8IBS5). In words: PfCDPK4 kinase inhibitors, biochemical, TCAMS library (AID 1159588; cut-off not given, nearly all actives have IC50 up to about 0.91 µM). The following applies: recombinant PfCDPK4, Kinase-Glo ATP depletion luminescence.
Sequence of Calcium-dependent protein kinase 4 (Plasmodium falciparum (isolate 3D7)) (Q8IBS5 whole entry, looked up): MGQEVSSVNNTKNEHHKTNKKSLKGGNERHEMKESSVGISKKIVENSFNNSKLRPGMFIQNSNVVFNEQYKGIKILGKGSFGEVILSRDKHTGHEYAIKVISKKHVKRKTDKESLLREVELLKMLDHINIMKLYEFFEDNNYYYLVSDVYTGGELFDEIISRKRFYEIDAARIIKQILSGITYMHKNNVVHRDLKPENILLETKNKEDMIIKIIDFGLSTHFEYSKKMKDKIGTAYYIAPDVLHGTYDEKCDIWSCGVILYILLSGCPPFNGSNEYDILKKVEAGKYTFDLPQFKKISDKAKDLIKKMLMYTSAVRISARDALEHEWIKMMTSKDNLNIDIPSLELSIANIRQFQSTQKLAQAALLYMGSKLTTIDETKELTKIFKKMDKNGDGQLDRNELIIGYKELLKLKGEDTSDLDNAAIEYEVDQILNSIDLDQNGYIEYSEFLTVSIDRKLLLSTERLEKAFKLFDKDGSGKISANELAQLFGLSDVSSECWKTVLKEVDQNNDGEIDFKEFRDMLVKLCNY

Unmarked numbers belong to inactive results. For some of these results: Entries with a potency or affinity are not part of this list. Active and inactive are the calls of the source. Unless noted, no rule for the calls is given here.

As usually defined, the inhibition is the change of the read-out against control, counted positive when it falls.

Sequence of L-lactate dehydrogenase (Plasmodium falciparum (isolate CDC / Honduras)) (Q27743 whole entry, looked up): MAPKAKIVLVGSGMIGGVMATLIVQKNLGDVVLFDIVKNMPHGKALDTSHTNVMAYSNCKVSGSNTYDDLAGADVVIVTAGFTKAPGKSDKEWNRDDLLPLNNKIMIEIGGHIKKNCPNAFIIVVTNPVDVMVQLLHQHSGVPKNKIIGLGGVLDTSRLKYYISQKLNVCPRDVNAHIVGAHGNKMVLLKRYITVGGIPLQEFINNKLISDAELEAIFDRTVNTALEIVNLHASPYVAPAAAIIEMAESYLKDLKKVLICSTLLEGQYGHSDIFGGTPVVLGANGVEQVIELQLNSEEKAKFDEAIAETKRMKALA

As for `Cc1ccccc1CNc1noc(-c2c(F)cccc2Cl)n1`, the values for the growth inhibition in assay [1] and in assay [4] were 90% (active) and 97% (active), respectively. Also, the inhibition is 14% in assay [2] and -5% in assay [3]. Moreover, the outcome in assay [5], in assay [6], in assay [7] and in assay [8] was inactive.
In the case of `CC(=O)N(C)C1CCN(Cc2ccc(-c3ccc(-c4nc5ccc(F)cc5[nH]4)s3)cc2)C1` (stereo not given), the growth inhibition is 22% in assay [1] and 98% (active) in assay [4]. The inhibition is 46% in assay [2] and 1% in assay [3]. Further, the outcome in assay [5], in assay [6], in assay [7] and in assay [8] was inactive.
Turning to `COc1ccc(Nc2nc(C)cc(NC3CCCC3)n2)cc1`, the growth inhibition in assay [1] is 59% (active); in assay [4] it was 98% (active). The inhibition is 34% in assay [2] and 0% in assay [3]. Besides, the outcome in assay [5], in assay [6], in assay [7] and in assay [8] was inactive.
`CN(C)c1ccc(CN2CCCCC(NC(=O)c3cc(-c4ccccc4Cl)cs3)C2)cc1` (stereo not given): the growth inhibition in assay [1] is 14%; in assay [4], 91% (active). For the same compound, the inhibition in assay [2] was 10%; in assay [3], -3%. Also, the outcome in assay [5], in assay [6], in assay [7] and in assay [8] was inactive.
For the compound `CCCCCCN1CCC(NCc2cccc(-n3ccnc3)c2)CC1`, the growth inhibition in assay [1] was 101% (active); in assay [4], 103% (active). Further, the figures for the inhibition in assay [2] and in assay [3] were 3% and 5%, respectively. For the same compound, the outcome in assay [5], in assay [6], in assay [7] and in assay [8] was inactive.
As for `CC(C)(C)n1nnnc1C(c1cccnc1)N(Cc1ccccc1)Cc1ccc(Cl)cc1` (stereo not given), the results for the growth inhibition in assay [1] and in assay [4] were 17% and 96% (active), respectively. The inhibition in assay [2] was 0%; in assay [3], -1%. Also, the outcome in assay [5], in assay [6], in assay [7] and in assay [8] was inactive.
In the case of `Cc1[nH]c(C)c(-c2ccc(Br)cc2)c(=O)c1Br`, the growth inhibition in assay [1] was 95% (active); in assay [4], 98% (active). The inhibition is 9% in assay [2] and 6% in assay [3]. Further, the outcome in assay [5], in assay [6], in assay [7] and in assay [8] was inactive.
`c1ccc(C(c2ccccc2)N2CCN(C(c3cccnc3)c3nnnn3C3CCCC3)CC2)cc1` (stereo not given): the growth inhibition is 59% (active) in assay [1] and 83% (active) in assay [4]. Besides, the inhibition is 4% in assay [2] and 0% in assay [3]. Also, the outcome in assay [5], in assay [6], in assay [7] and in assay [8] was inactive.
Take `Cc1ccc(O)cc1Nc1ccnc2cc(-c3ccccc3)ccc12`: the growth inhibition in assay [1] was 99% (active); in assay [4] it was 100% (active). Also, the inhibition in assay [2] was 45%; in assay [3], -2%. The outcome in assay [5], in assay [6], in assay [7] and in assay [8] was inactive.
Regarding `CS(=O)(=O)c1ccc(CNCc2cccc(-c3ccc(-c4nc5ccc(C(F)(F)F)cc5[nH]4)cc3)c2)cc1`, the results for the growth inhibition in assay [1] and in assay [4] were 96% (active) and 101% (active), respectively. Moreover, the inhibition was 31% in assay [2] and 4% in assay [3]. Also, the result in assay [5], in assay [6], in assay [7] and in assay [8] was inactive.
For `COCCNCc1nc(-c2ccc3c(Nc4ccc(F)c(O)c4)ccnc3c2)cs1`, the growth inhibition was 99% (active) in assay [1] and 101% (active) in assay [4]. Also, the results for the inhibition in assay [2] and in assay [3] were -7% and 6%, respectively. Further, the result in assay [5], in assay [6], in assay [7] and in assay [8] was inactive.
Take `CCN(CC)c1ccc2nc(N)nc(N)c2c1Cl`: the growth inhibition in assay [1] was 1%; in assay [4] it was 92% (active). Further, the inhibition in assay [2] is 62% (active); in assay [3] it was -5%. The outcome in assay [5], in assay [6], in assay [7] and in assay [8] was inactive.
Regarding `CCC(C)NC(=O)Nc1ccc(-c2cccc(-c3nc4ccccc4[nH]3)c2)cc1` (stereo not given), the growth inhibition in assay [1] is 37%; in assay [4] it was 94% (active). Further, the inhibition is 41% in assay [2] and 7% in assay [3]. In addition, the outcome in assay [5], in assay [6], in assay [7] and in assay [8] was inactive.
In the case of `CCN(c1ccccc1)S(=O)(=O)c1ccc(OC)c(NC(=O)c2cccc(C(F)(F)F)c2)c1`, the growth inhibition in assay [1] was 70% (active); in assay [4], 90% (active). In addition, the results for the inhibition in assay [2] and in assay [3] were 9% and -2%, respectively. The outcome in assay [5], in assay [6], in assay [7] and in assay [8] was inactive.
Regarding `O=C(NCCN1CCCC1)c1ccc(-c2cccc(-c3nc4ccc(F)cc4[nH]3)c2)cc1`, the growth inhibition in assay [1] is 2%; in assay [4] it was 100% (active). Besides, the inhibition in assay [2] was 29%; in assay [3], 1%. The result in assay [5], in assay [6], in assay [7] and in assay [8] was inactive.
Take `CCCOc1ccc(C=C(CC(=O)O)c2nc3ccccc3s2)cc1OCC`: the figures for the growth inhibition in assay [1] and in assay [4] were 84% (active) and 89% (active), respectively. The inhibition was 7% in assay [2] and -1% in assay [3]. The outcome in assay [5], in assay [6], in assay [7] and in assay [8] was inactive.
Consider `COc1cc(Cc2cnc(N)nc2N)cc(OCCCCC2SC(=O)NC2=O)c1OC` (stereo not given), for which the growth inhibition in assay [1] is 0%; in assay [4], 94% (active). The inhibition is -9% in assay [2] and 7% in assay [3]. The outcome in assay [5], in assay [6], in assay [7] and in assay [8] was inactive.
For the compound `COc1ccc(CNCc2ccc(-c3cccc(-c4nc5ccc(C(F)(F)F)cc5[nH]4)c3)cc2)cc1`, the growth inhibition in assay [1] was 100% (active); in assay [4] it was 102% (active). Moreover, the inhibition in assay [2] is 59% (active); in assay [3] it was -8%. Besides, the outcome in assay [5], in assay [6], in assay [7] and in assay [8] was inactive.
On to `O=C(Nc1cccc(CN2CCCN(Cc3ccccc3)CC2)c1)c1ccc(Cl)c(Cl)c1`, for which the growth inhibition in assay [1] is 16%; in assay [4], 95% (active). The inhibition in assay [2] was 23%; in assay [3], -6%. For the same compound, the result in assay [5], in assay [6], in assay [7] and in assay [8] was inactive.
On to `Cc1ccc(NC(=O)N2CCCN(CCCCCNC(=O)/C=C/c3ccc(Cl)c(Cl)c3)CC2)cc1C`, for which the growth inhibition in assay [1] is 4%; in assay [4], 101% (active). In addition, the values for the inhibition in assay [2] and in assay [3] were 62% (active) and 1%, respectively. Moreover, the result in assay [5], in assay [6], in assay [7] and in assay [8] was inactive.
